Measurements reported in PubChem BioAssay (NCI).
Where “and” joins values, the source holds several entries; their conditions need not be identical. Identical values can stand only once. The panel holds about 79,000 compounds, 15% with a hit somewhere; the sample as a whole holds those more often. Calls of active or inactive are those of the source. Rule as the data show it: active = growth inhibition above about 70%; inactive = the rest.

Legend:
[1] = NCI Yeast Anticancer Drug Screen. Data for the rad52 strain (AID 147);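 also: 0% = growth of vehicle-treated control cultures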; conditions: S. cerevisiae rad52 mutant growth inhibition, active compounds read high
Method in brief: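 Genetically altered yeast (DNA damage repair defect) treated with compound; inhibition calculated relative to vehicle.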

[2] = NCI Yeast Anticancer Drug Screen. Data for the mgt1 strain (AID 153); conditions: S. cerevisiae mgt1 mutant growth inhibition, active compounds read high
Method in brief: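 Read-out: yeast growth inhibition vs vehicle control. Strain mgt1, drawn from a panel altered in DNA damage repair or cell cycle control.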

[3] = NCI Yeast Anticancer Drug Screen. Data for the rad50 strain (AID 155);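 also: 0% = growth of vehicle-only cultures of the same strain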; conditions: S. cerevisiae rad50 strain growth inhibition, active compounds read high
Method in brief: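 A DNA repair-deficient yeast mutant serves as the test organism; compound-induced growth inhibition is calculated against vehicle-treated cells.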

[4] = NCI Yeast Anticancer Drug Screen. Data for the mec2-1 strain (AID 157); conditions: S. cerevisiae mec2-1 strain, active compounds read high
Method in brief: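 Cells of the genetically defined mec2-1 yeast strain are incubated with test compound. Inhibition of growth is calculated against vehicle-treated controls.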

[5] = NCI Yeast Anticancer Drug Screen. Data for the rad14 strain (AID 159);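 also: 0% = growth of vehicle-treated control cultures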; conditions: S. cerevisiae rad14 strain growth inhibition, active compounds read high
Method in brief: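 Vehicle-treated cultures served as the baseline for growth inhibition of a DNA repair-mutant yeast strain exposed to each compound.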

[6] = NCI Yeast Anticancer Drug Screen. Data for the sgs1 mgt1 strain (AID 161);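 also: 0% = growth of cultures given vehicle only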; conditions: S. cerevisiae sgs1 mgt1 strain, active compounds read high
Method in brief: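 Mutant yeast exposed to compound; growth scored against vehicle-only wells.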

[7] = NCI Yeast Anticancer Drug Screen. Data for the CLN2oe strain (AID 163);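 also: 0% = growth of vehicle-only control cultures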; conditions: S. cerevisiae CLN2oe strain, active compounds read high
Method in brief: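 Strain altered in cell-cycle control, incubated with compound; growth compared to solvent-treated controls.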

[8] = NCI Yeast Anticancer Drug Screen. Data for the cln2 rad14 strain (AID 165);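 also: 0% = growth equal to vehicle treated cultures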; conditions: S. cerevisiae cln2 rad14 strain, active compounds read high
Method in brief: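 The screen exposed genetically defined yeast (cln2 rad14) to test compounds and scored growth inhibition relative to vehicle-treated controls.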

[9] = NCI Yeast Anticancer Drug Screen. Data for the bub3 strain (AID 167); conditions: S. cerevisiae bub3 mutant strain, active compounds read high
Method in brief: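 Inhibition values come from growth of compound-treated mutant yeast normalised to vehicle-treated controls.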

[10] = NCI Yeast Anticancer Drug Screen. Data for the mlh1 strain (AID 171);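 also: 0% = growth of vehicle-treated control cultures of the same strain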; conditions: S. cerevisiae mlh1 strain growth inhibition, active compounds read high
Method in brief: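 Yeast screen: mutant strain plus compound, growth scored against vehicle control wells.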

[11] = NCI Yeast Anticancer Drug Screen. Data for the sgs1 strain (AID 173);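 also: 0% = growth of vehicle-only control cultures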; conditions: S. cerevisiae sgs1 mutant, active compounds read high
Method in brief: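 Inhibition of yeast growth served as the measure. The mutant strain was treated with each compound, and growth was normalised to cultures receiving vehicle alone.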

[12] = NCI Yeast Anticancer Drug Screen. Data for the mlh1 rad18 strain (AID 175); conditions: S. cerevisiae mlh1 rad18 strain growth inhibition, active compounds read high
Method in brief: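 Compound-treated yeast growth, normalised to vehicle controls. Strain bears defined DNA repair mutations.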

[13] = NCI Yeast Anticancer Drug Screen. Data for the rad18 strain (AID 177); conditions: S. cerevisiae rad18 mutant growth inhibition, active compounds read high
Method in brief: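 Inhibition values reflect reduced yeast growth compared with vehicle-treated controls, using a strain engineered with a DNA damage repair defect.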

[14] = NCI Yeast Anticancer Drug Screen. Data for the wt1 strain (AID 149);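 also: 0% = growth of vehicle-treated wt1 cultures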; conditions: S. cerevisiae wt1 strain (SPY 50644) growth inhibition, active compounds read high
Method in brief: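 Vehicle-normalised growth inhibition; strain wt1; compound exposure.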

[15] = NCI Yeast Anticancer Drug Screen. Data for the rad50EPP+ strain (AID 151);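 also: 0% = growth of vehicle-treated control cultures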; conditions: S. cerevisiae rad50 mutant strain, active compounds read high
Method in brief: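 Strain rad50EPP+; compound exposure; % growth inhibition vs vehicle.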

[16] = NCI Yeast Anticancer Drug Screen. Data for the wt2 strain (AID 169);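 also: 0% = growth of vehicle-treated yeast cultures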; conditions: S. cerevisiae wt2 strain growth inhibition, active compounds read high
Method in brief: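 Steps: yeast strain treated with compound; growth recorded; inhibition calculated relative to cultures given vehicle alone.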

[17] = at 5.0 µM (retest, dose inferred, filed as 0.5)
[18] = at 50.0 µM (retest, dose inferred, filed as 5.0)

Measured: growth inhibition

O=S(=O)(O)/C(=C\c1ccccc1)c1ccccc1 (tested in a mixture with another compound)
inactive: [1]; at 1.2 µM -3% | [1]; at 3.7 µM -2% | [1]; at 11.0 µM -6% | [1]; at 33.0 µM -5% | [1]; at 100.0 µM -8% | [2]; at 1.2 µM 0% | [2]; at 3.7 µM -1% | [2]; at 11.0 µM -1% | [2]; at 33.0 µM -2% | [2]; at 100.0 µM -2% | [3]; at 1.2 µM 0% | [3]; at 3.7 µM -5% | [3]; [17] 15% | [3]; at 11.0 µM 1% | [3]; at 33.0 µM -5% | [3]; [18] 15% | [3]; at 50.0 µM -10.3% and -8% and 14.8% | [3]; at 100.0 µM -4% | [4]; at 1.2 µM -3% | [4]; at 3.7 µM -2% | [4]; [17] 24% | [4]; at 11.0 µM -3% | [4]; at 33.0 µM -2% | [4]; [18] 24% | [4]; at 50.0 µM 2.1% and -4.7% and -21.4% | [4]; at 100.0 µM 10% | [5]; at 1.2 µM 0% | [5]; at 3.7 µM 0% | [5]; at 11.0 µM 2% | [5]; at 33.0 µM -7% | [5]; at 100.0 µM 3% | [6]; [17] 12% | [6]; [18] 3% | [6]; at 50.0 µM -28.2% and -11.8% and -14.2% | [7]; at 1.2 µM -3% | [7]; at 3.7 µM -1% | [7]; at 11.0 µM -5% | [7]; at 33.0 µM -7% | [7]; at 100.0 µM 2% | [8]; [17] 55% | [8]; [18] 23% | [8]; at 50.0 µM 28.4% and 15.9% and 9.35% | [9]; at 1.2 µM -11% | [9]; at 3.7 µM -6% | [9]; at 11.0 µM -30% | [9]; at 33.0 µM 19% | [9]; at 50.0 µM -19.1% and -0.25% and 3.5% | [9]; at 100.0 µM 1% | [10]; at 1.2 µM 0% | [10]; at 3.7 µM 2% | [10]; at 11.0 µM 1% | [10]; at 33.0 µM -22% | [10]; at 100.0 µM 10% | [11]; at 1.2 µM 0% | [11]; at 3.7 µM -1% | [11]; at 11.0 µM -2% | [11]; at 33.0 µM -5% | [11]; at 100.0 µM -4% | [12]; [17] 39% | [12]; [18] 4% | [12]; at 50.0 µM 8.8% and -6.15% and -15.1% | [13]; at 1.2 µM -2% | [13]; at 3.7 µM 2% | [13]; at 11.0 µM 5% | [13]; at 33.0 µM -5% | [13]; at 100.0 µM -11%
active: [9]; [17] 97% | [9]; [18] 95%

CC1CN=C(Nc2ccccc2)S1 (stereo unspecified)
inactive: [14]; at 1.2 µM -15% | [14]; at 3.7 µM -5% | [14]; at 11.0 µM -21% | [14]; at 33.0 µM -25% | [14]; at 100.0 µM -32% | [15]; at 1.2 µM -52% | [15]; at 3.7 µM -46% | [15]; at 11.0 µM -49% | [15]; at 33.0 µM -72% | [15]; at 100.0 µM -54% | [2]; at 1.2 µM -57% | [2]; at 3.7 µM -76% | [2]; at 11.0 µM -54% | [2]; at 33.0 µM -51% | [2]; at 100.0 µM -60% | [3]; at 1.2 µM -5% | [3]; at 3.7 µM 12% | [3]; at 11.0 µM -7% | [3]; at 33.0 µM 3% | [3]; at 100.0 µM -17% | [4]; at 1.2 µM -49% | [4]; at 3.7 µM -67% | [4]; at 11.0 µM -80% | [4]; at 33.0 µM -40% | [4]; at 100.0 µM -60% | [5]; at 1.2 µM -49% | [5]; at 3.7 µM -54% | [5]; at 11.0 µM -58% | [5]; at 33.0 µM -51% | [5]; at 100.0 µM -41% | [6]; [17] 2% | [6]; [18] 6% | [7]; at 1.2 µM -14% | [7]; at 3.7 µM -15% | [7]; at 11.0 µM -7% | [7]; at 33.0 µM -2% | [7]; at 100.0 µM 10% | [8]; [17] 16% | [8]; [18] 37% | [9]; at 1.2 µM -26% | [9]; at 3.7 µM -20% | [9]; [17] 26% | [9]; at 11.0 µM -41% | [9]; at 33.0 µM -25% | [9]; [18] 9% | [9]; at 100.0 µM -46% | [16]; at 1.2 µM -31% | [16]; at 3.7 µM -15% | [16]; at 11.0 µM -21% | [16]; at 33.0 µM -24% | [16]; at 100.0 µM -13% | [11]; at 1.2 µM -29% | [11]; at 3.7 µM -36% | [11]; at 11.0 µM -40% | [11]; at 33.0 µM -23% | [11]; at 100.0 µM -40% | [13]; at 1.2 µM -50% | [13]; at 3.7 µM -54% | [13]; at 11.0 µM -51% | [13]; at 33.0 µM -58% | [13]; at 100.0 µM -42%
active: [3]; [17] 100% | [3]; [18] 100% | [3]; at 50.0 µM 78.5% | [4]; [17] 100% | [4]; [18] 100% | [4]; at 50.0 µM 88.8% | [6]; at 50.0 µM 89.2% | [8]; at 50.0 µM 90.3% | [9]; at 50.0 µM 87.4% | [12]; [17] 100% | [12]; [18] 100% | [12]; at 50.0 µM 81.6%

CCCCCCCCCC[Se]C#N
inactive: [14]; at 1.2 µM -4% | [14]; at 3.7 µM 2% | [14]; at 11.0 µM -3% | [14]; at 33.0 µM 6% | [14]; at 100.0 µM 48% | [15]; at 1.2 µM 4% | [15]; at 3.7 µM 6% | [15]; at 11.0 µM 23% | [2]; at 1.2 µM -2% | [2]; at 3.7 µM 0% | [2]; at 11.0 µM 0% | [2]; at 33.0 µM 16% | [3]; at 1.2 µM 2% | [3]; at 3.7 µM -38% | [3]; [17] 30% | [3]; at 11.0 µM 14% | [3]; at 33.0 µM 52% | [4]; at 1.2 µM 1% | [4]; at 3.7 µM 4% | [4]; [17] 30% | [4]; at 11.0 µM 6% | [4]; at 33.0 µM 19% | [5]; at 1.2 µM -1% | [5]; at 3.7 µM -2% | [5]; at 11.0 µM 4% | [5]; at 33.0 µM 31% | [6]; [17] 46% | [7]; at 1.2 µM -1% | [7]; at 3.7 µM 0% | [7]; at 11.0 µM -4% | [7]; at 33.0 µM -7% | [7]; at 100.0 µM -3% | [8]; [17] 15% | [9]; at 1.2 µM 0% | [9]; at 3.7 µM -2% | [9]; [17] 4% | [9]; at 11.0 µM -2% | [9]; at 33.0 µM 5% | [16]; at 1.2 µM -2% | [16]; at 3.7 µM 7% | [16]; at 11.0 µM -1% | [16]; at 33.0 µM -2%
active: [15]; at 33.0 µM 76% | [15]; at 100.0 µM 97% | [2]; at 100.0 µM 95% | [3]; [18] 99% | [3]; at 50.0 µM 99.4% | [3]; at 100.0 µM 97% | [4]; [18] 99% | [4]; at 50.0 µM 99.6% | [4]; at 100.0 µM 77% | [5]; at 100.0 µM 99% | [6]; [18] 99% | [6]; at 50.0 µM 99.3% | [8]; [18] 99% | [8]; at 50.0 µM 97.3% | [9]; [18] 99% | [9]; at 50.0 µM 99.5% | [9]; at 100.0 µM 90% | [16]; at 100.0 µM 79%
